Out of some 5,500 compounds screened, about 2,000 (36%) were called active. About 18% were inconclusive and are not listed. Cut-off read from the data, not from the text of the source: active = normalized growth mostly below about 0.91 (no sharp cut-off); inconclusive = no clear call, values can overlap the other calls; inactive = mostly above about 0.92. This is one part of the list.
Assay: chemical genetic growth profiling, strain panel (AID 1159580);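 note: tested at 20 µM; growth read once vehicle control cultures reached saturation at 30 °C; 1 = growth at the plate median or of vehicle wells; lower values mean less growth of the strain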
Details: S. cerevisiae deletion strains, growth OD

Measured: normalized growth

CC1c2cccc(O)c2C(O)=C2C(=O)C3(O)C(O)=C(C(N)=O)C(=O)C(N(C)C)C3C(O)C21 (centres undefined)
inactive: locus YAL040C, strain CLN3, active compounds read low 0.944 | locus YCL061C, strain MRC1 (second series), active compounds read low 0.966 | locus YDR150W, strain NUM1, active compounds read low 0.983 | locus YDR363W, strain ESC2, active compounds read low 0.936 | locus YER002W, strain NOP16, active compounds read low 0.989 | locus YJR075W, strain HOC1, active compounds read low 0.971 | locus YMR263W, strain SAP30, active compounds read low 0.986 | locus YNL153C, strain GIM3, active compounds read low 0.891 | locus YNL175C, strain NOP13, active compounds read low 0.993 | locus YNL197C, strain WHI3, active compounds read low 1.02 | locus YNL224C, strain SQS1, active compounds read low 0.989 | locus YOR083W, strain WHI5 (second series), active compounds read low 0.977 | locus YPL241C, strain CIN2, active compounds read low 0.974
active: locus YGR229C, strain SMI1, active compounds read low 0.835

Reference: PubChem BioAssay AID1159580 (chemical genetic matrix, 2015)
